These results are taken from publication PMC7862700, “An all-to-all approach to the identification of sequence-specific readers for epigenetic DNA modifications on cytosine”.

What all share (experiment): DAPPL (digital affinity profiling via proximity ligation, sequencing); 10 mM Tris-HCl pH 7.5, 50 mM NaCl, 1 mM DTT, 4% glycerol, room temperature, 30 min; GST-TFs on glutathione beads, 16-mer random dsDNA library, 0.1% formaldehyde crosslink after washing; high values mean tight binding
Holding throughout (conditions): protein: recombinant; tags: N-terminal GST; dsDNA, one strand shown

One assay deals with T1, ERF (Homo sapiens, UniProt P50548 1-548).
T1 sequence: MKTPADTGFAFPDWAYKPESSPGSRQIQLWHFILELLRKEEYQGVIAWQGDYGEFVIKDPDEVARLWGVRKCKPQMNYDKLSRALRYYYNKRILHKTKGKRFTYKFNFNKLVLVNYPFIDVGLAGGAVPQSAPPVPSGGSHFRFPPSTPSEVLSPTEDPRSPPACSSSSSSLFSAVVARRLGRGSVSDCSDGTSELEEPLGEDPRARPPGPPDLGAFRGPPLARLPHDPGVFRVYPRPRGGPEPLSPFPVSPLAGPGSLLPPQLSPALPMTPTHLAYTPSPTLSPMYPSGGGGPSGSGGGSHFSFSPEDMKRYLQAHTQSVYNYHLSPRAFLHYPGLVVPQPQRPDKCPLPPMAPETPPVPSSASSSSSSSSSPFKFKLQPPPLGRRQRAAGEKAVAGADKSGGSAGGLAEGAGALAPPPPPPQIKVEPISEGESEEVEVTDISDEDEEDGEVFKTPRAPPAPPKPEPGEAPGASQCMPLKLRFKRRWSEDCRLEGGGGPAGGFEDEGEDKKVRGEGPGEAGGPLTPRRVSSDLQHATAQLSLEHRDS
Summed up: (§1)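 Sequencing on an Illumina NextSeq500 followed washing, crosslinking with 0.1% formaldehyde, proximity ligation (BsaI/T4 ligase, 1 h, 37 °C) and PCR amplification of pools that had been incubated for 30 min at room temperature with 200 nmole of a random double-stranded 16-mer DNA library in Tris/NaCl/DTT/glycerol buffer. Each pool held DNA-barcoded human transcription factors, expressed in yeast as GST fusions and captured on glutathione beads, plus a tag-only sample. Binding signal is a hexamer's read frequency for a factor divided by its frequency in the tag-only sample.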

Another assay addresses T2, ETV3L (Homo sapiens, UniProt Q6ZN32 1-361).
T2 sequence: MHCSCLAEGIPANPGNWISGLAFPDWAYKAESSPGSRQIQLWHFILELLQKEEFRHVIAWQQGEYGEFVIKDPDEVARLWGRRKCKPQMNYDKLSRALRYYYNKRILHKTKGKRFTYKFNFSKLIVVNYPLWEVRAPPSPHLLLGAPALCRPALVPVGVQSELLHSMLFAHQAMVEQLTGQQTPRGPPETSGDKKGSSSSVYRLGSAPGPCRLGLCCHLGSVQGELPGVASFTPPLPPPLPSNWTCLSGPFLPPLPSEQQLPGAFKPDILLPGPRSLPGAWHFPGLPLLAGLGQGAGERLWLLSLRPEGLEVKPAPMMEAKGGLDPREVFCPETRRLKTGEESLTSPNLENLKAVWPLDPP
Put shortly:
as §1

The target in a further assay is T3, ETS2 (Homo sapiens, UniProt P15036 1-469).
T3 sequence: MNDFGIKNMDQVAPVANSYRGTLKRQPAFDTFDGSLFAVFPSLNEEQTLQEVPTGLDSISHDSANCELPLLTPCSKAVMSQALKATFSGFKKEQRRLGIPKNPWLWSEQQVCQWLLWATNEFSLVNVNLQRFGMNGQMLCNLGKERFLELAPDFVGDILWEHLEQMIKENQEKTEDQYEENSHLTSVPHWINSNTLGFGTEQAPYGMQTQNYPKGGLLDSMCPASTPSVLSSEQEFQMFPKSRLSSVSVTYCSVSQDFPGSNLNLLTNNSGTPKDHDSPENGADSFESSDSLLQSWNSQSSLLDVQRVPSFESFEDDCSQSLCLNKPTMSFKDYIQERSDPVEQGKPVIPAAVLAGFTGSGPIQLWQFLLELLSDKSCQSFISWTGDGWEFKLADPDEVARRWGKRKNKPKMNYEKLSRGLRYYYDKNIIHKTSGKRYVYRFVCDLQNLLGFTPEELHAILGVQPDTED
Put shortly: as §1

A further assay has as its target T4, SPDEF (Homo sapiens, UniProt O95238 1-335).
T4 sequence: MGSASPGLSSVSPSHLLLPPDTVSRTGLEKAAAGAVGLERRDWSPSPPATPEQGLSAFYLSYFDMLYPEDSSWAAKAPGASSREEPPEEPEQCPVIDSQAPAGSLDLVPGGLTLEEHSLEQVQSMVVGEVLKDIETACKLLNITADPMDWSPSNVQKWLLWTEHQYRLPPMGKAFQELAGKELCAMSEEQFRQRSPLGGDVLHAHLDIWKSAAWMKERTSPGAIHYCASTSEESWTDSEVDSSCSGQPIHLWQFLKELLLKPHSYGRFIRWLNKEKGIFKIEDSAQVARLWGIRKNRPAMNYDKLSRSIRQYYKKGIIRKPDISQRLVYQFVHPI
Put shortly:
as §1

Another assay addresses T5, ETV7 (Homo sapiens, UniProt Q9Y603 1-341).
T5 sequence: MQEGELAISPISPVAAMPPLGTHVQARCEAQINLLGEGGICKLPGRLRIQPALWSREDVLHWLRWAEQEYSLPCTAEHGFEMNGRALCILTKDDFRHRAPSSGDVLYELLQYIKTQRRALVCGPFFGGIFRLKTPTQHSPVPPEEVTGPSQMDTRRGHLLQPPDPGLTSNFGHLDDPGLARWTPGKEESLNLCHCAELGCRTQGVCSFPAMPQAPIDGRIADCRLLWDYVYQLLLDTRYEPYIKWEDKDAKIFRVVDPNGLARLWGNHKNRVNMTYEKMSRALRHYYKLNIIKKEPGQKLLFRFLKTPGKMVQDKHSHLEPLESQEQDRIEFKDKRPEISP
Summed up: as §1

Another assay has as its target T6, ELF5 (Homo sapiens, UniProt Q9UKW6-2 1-255).
T6 sequence: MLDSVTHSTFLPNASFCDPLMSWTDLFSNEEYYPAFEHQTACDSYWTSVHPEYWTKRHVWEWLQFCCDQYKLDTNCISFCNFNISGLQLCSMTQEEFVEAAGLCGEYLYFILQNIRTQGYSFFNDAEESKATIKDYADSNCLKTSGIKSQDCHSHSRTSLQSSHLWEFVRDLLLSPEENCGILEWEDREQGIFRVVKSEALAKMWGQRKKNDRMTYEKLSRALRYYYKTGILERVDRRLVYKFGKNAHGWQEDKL
Put shortly:
as §1

A further assay concerns the target T7, ETV3 (Homo sapiens, UniProt P41162-2 1-143).
T7 sequence: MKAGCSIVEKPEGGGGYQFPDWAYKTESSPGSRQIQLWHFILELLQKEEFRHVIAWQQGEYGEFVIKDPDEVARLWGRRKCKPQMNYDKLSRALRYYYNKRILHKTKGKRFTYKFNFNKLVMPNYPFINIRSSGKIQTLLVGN
Summed up:
as §1

For a further assay, the target named is ETV6 (Homo sapiens, UniProt P41212 1-452). Summed up:
as §1

Chain of ETV6 (P41212 whole entry): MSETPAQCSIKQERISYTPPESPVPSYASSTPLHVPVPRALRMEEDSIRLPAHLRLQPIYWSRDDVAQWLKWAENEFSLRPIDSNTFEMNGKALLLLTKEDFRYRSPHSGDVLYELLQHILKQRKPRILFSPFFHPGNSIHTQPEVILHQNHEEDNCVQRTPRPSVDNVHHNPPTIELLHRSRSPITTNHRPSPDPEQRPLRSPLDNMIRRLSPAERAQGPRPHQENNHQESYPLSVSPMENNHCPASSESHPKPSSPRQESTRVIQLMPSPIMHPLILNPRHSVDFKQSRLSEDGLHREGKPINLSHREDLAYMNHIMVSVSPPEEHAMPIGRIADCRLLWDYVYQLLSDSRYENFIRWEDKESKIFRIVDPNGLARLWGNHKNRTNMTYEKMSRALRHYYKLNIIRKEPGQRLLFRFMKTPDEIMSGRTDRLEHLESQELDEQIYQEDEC

In the case of ATATCA, the binding signal is 1.19 fold enrichment (6-mer frequency, TF over GST control) with ERF; 1.1 fold enrichment (6-mer frequency, TF over GST control) with ETV3L; 1.2 fold enrichment (6-mer frequency, TF over GST control) with ETS2; 1.2 fold enrichment (6-mer frequency, TF over GST control) with SPDEF; 1.13 fold enrichment (6-mer frequency, TF over GST control) with ETV7; 1.11 fold enrichment (6-mer frequency, TF over GST control) with ELF5. The binding signal with ETV3 was 1.23 fold enrichment (6-mer frequency, TF over GST control); with ETV6, 1.18 fold enrichment (6-mer frequency, TF over GST control).
Consider CTGAAA, for which the binding signal is 1.09 fold enrichment (6-mer frequency, TF over GST control) with ERF; 1.1 fold enrichment (6-mer frequency, TF over GST control) in the assay with ETV3L; 1.19 fold enrichment (6-mer frequency, TF over GST control) with ETS2; 1.16 fold enrichment (6-mer frequency, TF over GST control) in the assay with SPDEF; 1.12 fold enrichment (6-mer frequency, TF over GST control) with ETV7; 1.09 fold enrichment (6-mer frequency, TF over GST control) with ELF5. Also, the binding signal was 1.17 fold enrichment (6-mer frequency, TF over GST control) in the assay with ETV3 and 1.16 fold enrichment (6-mer frequency, TF over GST control) in the assay with ETV6.
GAACCT: the binding signal with ERF was 1.04 fold enrichment (6-mer frequency, TF over GST control); with ETV3L, 1.18 fold enrichment (6-mer frequency, TF over GST control); in the assay with ETS2, 1.14 fold enrichment (6-mer frequency, TF over GST control); with SPDEF, 1.08 fold enrichment (6-mer frequency, TF over GST control); with ETV7 it was 1.19 fold enrichment (6-mer frequency, TF over GST control); with ELF5, 1.03 fold enrichment (6-mer frequency, TF over GST control). Also, the binding signal is 1.1 fold enrichment (6-mer frequency, TF over GST control) in the assay with ETV3 and 1.03 fold enrichment (6-mer frequency, TF over GST control) in the assay with ETV6.
With TCACGT, the binding signal is 1.28 fold enrichment (6-mer frequency, TF over GST control) with ERF; 1.22 fold enrichment (6-mer frequency, TF over GST control) in the assay with ETV3L; 1.2 fold enrichment (6-mer frequency, TF over GST control) in the assay with ETS2; 1.15 fold enrichment (6-mer frequency, TF over GST control) in the assay with SPDEF; 1.22 fold enrichment (6-mer frequency, TF over GST control) with ETV7; 1.19 fold enrichment (6-mer frequency, TF over GST control) with ELF5. In addition, the binding signal in the assay with ETV3 is 1.19 fold enrichment (6-mer frequency, TF over GST control); with ETV6 it was 1.24 fold enrichment (6-mer frequency, TF over GST control).
As for CCTCCA, the binding signal with ERF is 1.34 fold enrichment (6-mer frequency, TF over GST control); with ETV3L, 1.24 fold enrichment (6-mer frequency, TF over GST control); with ETS2, 1.31 fold enrichment (6-mer frequency, TF over GST control); with SPDEF, 1.34 fold enrichment (6-mer frequency, TF over GST control); in the assay with ETV7, 1.36 fold enrichment (6-mer frequency, TF over GST control); with ELF5, 1.42 fold enrichment (6-mer frequency, TF over GST control). The binding signal is 1.24 fold enrichment (6-mer frequency, TF over GST control) in the assay with ETV3 and 1.29 fold enrichment (6-mer frequency, TF over GST control) with ETV6.
In the case of TTCAAC, the binding signal with ERF is 1.31 fold enrichment (6-mer frequency, TF over GST control); with ETV3L it was 1.16 fold enrichment (6-mer frequency, TF over GST control); with ETS2, 1.29 fold enrichment (6-mer frequency, TF over GST control); in the assay with SPDEF, 1.28 fold enrichment (6-mer frequency, TF over GST control); in the assay with ETV7, 1.19 fold enrichment (6-mer frequency, TF over GST control); with ELF5, 1.27 fold enrichment (6-mer frequency, TF over GST control). For the same sequence, the binding signal with ETV3 was 1.32 fold enrichment (6-mer frequency, TF over GST control); in the assay with ETV6, 1.19 fold enrichment (6-mer frequency, TF over GST control).
With TTAAGG, the binding signal with ERF was 1.16 fold enrichment (6-mer frequency, TF over GST control); with ETV3L, 1.09 fold enrichment (6-mer frequency, TF over GST control); in the assay with ETS2, 1.1 fold enrichment (6-mer frequency, TF over GST control); with SPDEF, 1.28 fold enrichment (6-mer frequency, TF over GST control); in the assay with ETV7, 1.12 fold enrichment (6-mer frequency, TF over GST control); in the assay with ELF5 it was 1.26 fold enrichment (6-mer frequency, TF over GST control). Further, the binding signal is 1.16 fold enrichment (6-mer frequency, TF over GST control) in the assay with ETV3 and 1.06 fold enrichment (6-mer frequency, TF over GST control) with ETV6.
